Results: PubChem BioAssay (NCI)
About 83,000 compounds went through this panel and 20% of them were active in at least one assay; those are over-represented in the sample as a whole.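 Cells were grown in 96-well plates and exposed to the test compound at a single concentration for 48 hours; results are reported as percent growth, with values below 10 considered active.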 A number with no mark means an inactive call. Calls of active or inactive are those of the source.

Key:
Assay in all cases: NCI-60 one-dose screen, 48 h (100 = growth as untreated, 0 = no growth, -100 = all killed)
Settings in all cases: 10 µM unless noted
RPMI-8226 leukemia = test system: RPMI-8226 leukemia
OVCAR-8 ovarian = test system: OVCAR-8 ovarian
OVCAR-5 ovarian = test system: OVCAR-5 ovarian
OVCAR-4 ovarian = test system: OVCAR-4 ovarian
SK-OV-3 ovarian = test system: SK-OV-3 ovarian
IGROV1 ovarian = test system: IGROV1 ovarian
OVCAR-3 ovarian = test system: OVCAR-3 ovarian
HS 578T breast = test system: HS 578T breast
NCI/ADR-RES ovarian = test system: NCI/ADR-RES ovarian
T-47D breast = test system: T-47D breast

Compound | growth (RPMI-8226 leukemia) | growth (OVCAR-8 ovarian) | growth (OVCAR-5 ovarian) | growth (OVCAR-4 ovarian) | growth (SK-OV-3 ovarian) | growth (IGROV1 ovarian) | growth (OVCAR-3 ovarian) | growth (HS 578T breast) | growth (NCI/ADR-RES ovarian) | growth (T-47D breast)
CN(C)CCCNc1c2ccccc2nc2c1oc1ccc(Cl)cc12 | 14.4% | 25.4% | 51.6% | 50.6% | 57.6% | 25.8% | 63.5% | 47.7% | 22% | 63.7%
O=C(CSc1nc2sc3c(c2c(=O)n1-c1ccc(Cl)cc1)CCCC3)NNC(=O)Nc1ccc(Cl)c(C(F)(F)F)c1 | 0.887% (active) | 27.2% | 49.4% | 16% | 74.9% | 29.7% | 4.44% (active) | 69.4% | 61% | -34.2% (active)
O=[N+]([O-])c1ccc(O)c2ncccc12 | 22.1% | 16.9% | 40.1% | 40.8% | 58.7% | 23.6% | 11.4% | 47.3% | 15.5% | 25.9%
O=C(N/N=C/c1ccc([N+](=O)[O-])o1)c1[nH]c2ccc(Br)cc2c1-c1ccccc1 | 0.483% (active) | -5.13% (active) | 35.7% | 38.2% | 30.4% | 15.6% | 21.9% | 8.44% (active) | 18.7% | 53.9%
O=C1Nc2ccc(Cl)cc2/C1=C/c1ccc(OCC(=O)c2ccc(Br)cc2)cc1 | 101% | 96% | 93.2% | 91.7% | 79.9% | 63% | 90.3% | 89.3% | 93.3% | 84.2%
COc1ccc(-n2c(SCC(=O)Nc3ccc(-c4nc5ccccc5[nH]4)cc3)nc3ccccc3c2=O)cc1 | -21.2% (active) | 20.9% | 68.5% | -33.7% (active) | 136% | 17.5% | -34.8% (active) | 28.7% | 32.5% | -51.8% (active)
COc1cc(/C=C/C(=O)c2ccccc2)ccc1Oc1nc(NCCO)nc(N2CCOCC2)n1 | 54.5% | 99.1% | 108% | 109% | 99.3% | 100% | 124% | 98% | 107% | 93.6%
COc1ccc(-c2nc3ccc(-c4nnc(SCC(=O)Nc5ccc(C(=O)/C=C/c6ccccc6)cc5)o4)cc3[nH]2)cc1OC | 64% | 104% | 99.4% | 109% | 117% | 96.4% | 114% | 96.1% | 110% | 86.9%
N#Cc1c(-c2ccc(Cl)cc2)nc(SCc2ccc([N+](=O)[O-])cc2)nc1N1CCNCC1 | -24.5% (active) | -81.6% (active) | 3.39% (active) | 26.9% | 111% | -1.76% (active) | -32.6% (active) | 52.1% | 8.72% (active) | -9.43% (active)
OC1CCN(CCCOc2c3ccc(Cl)cc3nc3c2oc2ccc(Cl)cc23)CC1 | -8.79% (active) | 27.7% | -28.1% (active) | 55% | 50.8% | 9.03% (active) | 46.5% | 20.5% | 32.4% | 52.3%
Clc1ccc2c(NCCCN3CCOCC3)c3oc4ccc(Cl)cc4c3nc2c1 | 67.8% | 35.6% | 47.4% | 87.4% | 89.3% | 42.9% | 104% | 84% | 42.5% | 91.4%
CCN1C(=S)N(CC)C2C1N=C(SC)N2/N=C/C=C/c1ccccc1[N+](=O)[O-] (stereo not given) | 83.4% | 84.7% | 98.2% | 83.6% | 109% | 106% | 121% | 88.1% | 94.3% | 88.4%
Cc1cc2nc3c4cc(Cl)ccc4n(CC(=O)NCCN(C)C)c3nc2cc1C | -27.3% (active) | 55.9% | -16.7% (active) | 95.7% | 106% | 56.2% | 96.7% | 71.9% | 55.4% | 82%
COc1cccc(N2CCN(c3ncnc4c3[nH]c3ccc(F)cc34)C[C@@H]2C)c1 | -34.7% (active) | -96.7% (active) | 0.0989% (active) | -56.5% (active) | -3.28% (active) | -30.2% (active) | -7.65% (active) | -18.7% (active) | 7.77% (active) | -52.6% (active)
